An excerpt weighted towards active compounds, which were near 0.97% of everything screened.
Beta2AR agonist: activates human beta-2 adrenergic receptor causing internalization | Am2.2-beta2AR cells, FAP receptor internalization, flow cytometry | hit rate 0.43% among 340,000 | response, % (concentration not given with the values);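 active = response above a set limit, near 3 SD of response in nonfluorescent compounds, cut at about 42% in these data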
TLR9-MyD88 inh: blocks human TLR9 binding to MyD88; Q9NR96+Q99836; CHO BLA complementation TLR9-MyD88, CCF4 FRET ratio; inhibition, % at 4.98 µM; hit rate 0.21% among 340,000; AID 504734;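 active = inhibition above the mean over all tested compounds plus 3 SD, cut at about 21% in these data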;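 also: 0% = DMSO only wells and 100% = clavulanate BLA inhibitor control wells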
NTR1 agonist: activates human neurotensin receptor 1; NTR1-U2OS beta-arrestin-GFP spot imaging, agonist mode; activation, % at 20 µM; P30989; AID 493036; hit rate 0.17% among 330,000;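 active = activation at or above 40% of the spot to cytoplasm intensity ratio, with at least 20 cells analyzed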;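 also: 0% = DMSO without peptide and 100% = 100 nM NTR1 peptide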
TLR4 MyD88 comp: TLR4-MyD88 interaction inhibition in cells; HeLa CL3-4 TLR4/MyD88 BLA complementation, FRET ratio; hit rate 0.18% among 200,000; inhibition, % at 8.4 µM; in the data active = inhibition above about 25%;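 also: 0% = vehicle and 100% = reference inhibitor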
A1 inh: inhibitors of the anti-apoptotic protein A1, read as caspase activation; hit rate 0.066% among 330,000; caspase activation, % (no concentration beside the values); MEF A1-2A-BIM cells, Caspase-Glo 3/7 luminescence, 3 h; percent of clofoctol response, vehicle zero;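 active = over half of replicate activation scores above 10%, or exactly half above 10 with the replicate mean above 10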
NOD2-RIPK2 inh: NOD2-RIPK2 protein interaction inhibition. CHO BLA complementation NOD2-RIPK2, CCF4 ratio. O43353. inhibition, % at 4.98 µM. hit rate 0.38% among 360,000; in the data active = inhibition above about 21%;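 also: 0% = vehicle only and 100% = reference blocker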
Target sequence (O43353 whole entry, looked up): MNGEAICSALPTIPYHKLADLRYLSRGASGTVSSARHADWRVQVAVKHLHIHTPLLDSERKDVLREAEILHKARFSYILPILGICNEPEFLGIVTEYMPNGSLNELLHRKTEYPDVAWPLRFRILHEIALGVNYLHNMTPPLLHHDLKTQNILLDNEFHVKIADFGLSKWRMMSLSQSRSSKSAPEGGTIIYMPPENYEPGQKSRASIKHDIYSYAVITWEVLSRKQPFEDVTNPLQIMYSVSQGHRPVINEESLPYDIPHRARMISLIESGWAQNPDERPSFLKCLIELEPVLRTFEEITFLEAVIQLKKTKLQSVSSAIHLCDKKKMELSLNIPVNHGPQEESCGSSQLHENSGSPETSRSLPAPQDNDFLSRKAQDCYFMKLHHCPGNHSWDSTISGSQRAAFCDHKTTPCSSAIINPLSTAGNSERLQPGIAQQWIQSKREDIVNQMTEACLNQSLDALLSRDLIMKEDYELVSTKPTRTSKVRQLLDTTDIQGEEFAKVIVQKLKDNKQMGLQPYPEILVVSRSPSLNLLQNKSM
NOD2-RIPK2 conf: confirmation of human NOD2-RIPK2 interaction inhibitors. inhibition, % at 4.98 µM. hit rate 70% among 1,200. CHO cells, NOD2-RIPK2 BLA complementation, CCF4 FRET. shares compounds with NOD2-RIPK2 inh;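 active = mean inhibition across replicates above a set limit taken from the earlier primary screen, cut at about 21% in these data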;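 also: 0% = DMSO-only wells and the high end = clavulanate BLA-blocked wells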
NOD2 BLA counter: NOD2-RIPK2 counterscreen BLA reporter activity; hit rate 57% among 1,200; inhibition, % at 4.98 µM; shares compounds with NOD2-RIPK2 inh; CHO BLA reporter, CCF4 FRET ratio;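 active = mean inhibition above the low-control mean inhibition plus three low-control SD, cut at about 11% in these data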;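 also: 0% = DMSO only wells and 100% = clavulanate high control wells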
Active calls of the source: *.

What do the screens show for `COC(=O)c1c(C)oc2ccc(N(C(=O)c3ccncc3)S(=O)(=O)c3ccc4ccccc4c3)cc12`?
Beta2AR agonist: 4; TLR9-MyD88 inh: -7; NTR1 agonist: 10; TLR4 MyD88 comp: -1; A1 inh: 0; NOD2-RIPK2 inh: 7

Results for Cc1ccc(-c2nn(-c3ccccc3)cc2CN(Cc2ccccc2)C(=O)c2ccco2)o1 ?
Beta2AR agonist: 24; TLR9-MyD88 inh: 8; NTR1 agonist: 12; TLR4 MyD88 comp: -3; A1 inh: 1; NOD2-RIPK2 inh: 36*; NOD2-RIPK2 conf: 2; NOD2 BLA counter: -7

Results for Cn1c(=O)cc(OCCCC(=O)NCCN2CCN(c3ccccc3F)CC2)c2ccccc21 ?
Beta2AR agonist: -2; TLR9-MyD88 inh: 9; NTR1 agonist: -2; TLR4 MyD88 comp: -5; A1 inh: -1; NOD2-RIPK2 inh: -14

What do the screens show for `O=c1cc(NCCc2ccccc2)c2ccccc2o1`?
Beta2AR agonist: -9; TLR9-MyD88 inh: 0; NTR1 agonist: 0; TLR4 MyD88 comp: 9; A1 inh: 0; NOD2-RIPK2 inh: 0

Results for O=c1ccc2ccccc2c2ccccc12 ?
NOD2-RIPK2 inh: 43*; NOD2-RIPK2 conf: 41*; NOD2 BLA counter: -3

How did CCc1ccccc1NC(=O)CN1CCN(C(=O)CNC(=O)c2ccc(-c3ccccc3)cc2)CC1 do in these assays?
Beta2AR agonist: 4; TLR9-MyD88 inh: -5; NTR1 agonist: 1; A1 inh: 0; NOD2-RIPK2 inh: 4

What do the screens show for `CCOc1ccc(Nc2cc(C)c3ccccc3n2)cc1`?
Beta2AR agonist: 5; TLR9-MyD88 inh: 1; NTR1 agonist: 22; A1 inh: 0; NOD2-RIPK2 inh: -18

Results for CCCOc1ccc(Cl)cc1/C=C1/C(=O)ON=C1C ?
Beta2AR agonist: 33; TLR9-MyD88 inh: -7; NTR1 agonist: 1; A1 inh: 0; NOD2-RIPK2 inh: -1

What do the screens show for `NC(=O)c1ccc2c(=O)c(O)c(-c3cc(Cl)c(N)c(Cl)c3)[nH]c2c1`?
Beta2AR agonist: -6; TLR9-MyD88 inh: 14; NTR1 agonist: 3; A1 inh: 0; NOD2-RIPK2 inh: 38*; NOD2-RIPK2 conf: 30*; NOD2 BLA counter: 29*

What do the screens show for `Cc1noc2ncnc(Sc3ccccc3Cl)c12`?
Beta2AR agonist: 8; TLR9-MyD88 inh: 20; NTR1 agonist: 2; TLR4 MyD88 comp: 10; A1 inh: 0; NOD2-RIPK2 inh: 28*; NOD2-RIPK2 conf: 23*; NOD2 BLA counter: -6

What do the screens show for `CC[C@H]1CN2CCc3cc(OC)c(OC)cc3C2C[C@@H]1C[C@H]1NCCc2cc(OC)c(OC)cc21` (stereo not given in full)?
Beta2AR agonist: 32; TLR9-MyD88 inh: 3; NTR1 agonist: 20; NOD2-RIPK2 inh: 23*; NOD2-RIPK2 conf: 27*; NOD2 BLA counter: -8

Results for CCCNC(=O)c1ccc(COc2cccc3ccccc23)o1 ?
Beta2AR agonist: 25; TLR9-MyD88 inh: -1; NTR1 agonist: 7; A1 inh: 0; NOD2-RIPK2 inh: 26*; NOD2-RIPK2 conf: 2; NOD2 BLA counter: -4

Results for Cc1cccc(C(=O)Nc2ccccc2C(=O)OCc2c(C)noc2C)c1 ?
Beta2AR agonist: -7; TLR9-MyD88 inh: -11; NTR1 agonist: 5; TLR4 MyD88 comp: 3; NOD2-RIPK2 inh: -7

Results for NNC(=O)c1oc2nc(-c3ccco3)cc(-c3ccco3)c2c1N ?
Beta2AR agonist: -6; NTR1 agonist: 1; A1 inh: -1; NOD2-RIPK2 inh: -1

What do the screens show for `CC(C)(C)CC(C)(C)NC(=S)Nc1ccc2nc(-c3ccccn3)c(-c3ccccn3)nc2c1`?
Beta2AR agonist: 9; TLR9-MyD88 inh: 8; NTR1 agonist: 13; TLR4 MyD88 comp: 19; A1 inh: 0; NOD2-RIPK2 inh: 32*; NOD2-RIPK2 conf: 9; NOD2 BLA counter: 8

How did Clc1ccc(-n2nnnc2-c2cnc(-c3ccncc3)nc2-c2cccs2)cc1 do in these assays?
Beta2AR agonist: -1; TLR9-MyD88 inh: -3; NTR1 agonist: -1; TLR4 MyD88 comp: -9; A1 inh: 0; NOD2-RIPK2 inh: -1

What do the screens show for `O=C(NC1CCCCC1)C(c1ccccc1F)n1c(=O)c(-c2cc3ccccc3[nH]2)nc2ccccc21` (stereo not given)?
NOD2-RIPK2 inh: 45*; NOD2-RIPK2 conf: 42*; NOD2 BLA counter: 66*

How did CCCc1ccc(C(=O)Cn2nc(C(=O)O)c3ccccc3c2=O)cc1 do in these assays?
Beta2AR agonist: 0; TLR9-MyD88 inh: -3; NTR1 agonist: 5; TLR4 MyD88 comp: -3; A1 inh: 0; NOD2-RIPK2 inh: 3

What do the screens show for `Cn1c(N)c(C(=O)COC(=O)c2cc(-c3ccccc3)nc3ccccc23)c(=O)n(Cc2ccccc2)c1=O`?
Beta2AR agonist: -3; TLR9-MyD88 inh: -14; NTR1 agonist: 20; TLR4 MyD88 comp: -6; A1 inh: 0; NOD2-RIPK2 inh: 8

What do the screens show for `CCOC(=O)/C=C/S(=O)(=O)c1ccc(NC(C)=O)cc1`?
Beta2AR agonist: 16; TLR9-MyD88 inh: 23*; NTR1 agonist: 9; TLR4 MyD88 comp: 11; A1 inh: 3; NOD2-RIPK2 inh: 22*; NOD2-RIPK2 conf: 54*; NOD2 BLA counter: 21*

How did CCCN(CCC)CCNS(=O)(=O)c1ccc2c(c1)CCN2C(=O)C1CCC1 do in these assays?
Beta2AR agonist: -8; TLR9-MyD88 inh: -12; NTR1 agonist: 0; TLR4 MyD88 comp: 3; A1 inh: 0; NOD2-RIPK2 inh: -7

How did COc1cc(NC(=O)Nc2nnc([C@@H]3C[C@H](O)[C@@H](CO)O3)s2)cc(OC)c1OC do in these assays?
NOD2-RIPK2 inh: -3

What do the screens show for `C=CS(=O)(=O)c1ccc(Oc2ccc(S(=O)(=O)C=C)cc2)cc1`?
Beta2AR agonist: 42*; TLR9-MyD88 inh: 15; NTR1 agonist: 66*; TLR4 MyD88 comp: 23; A1 inh: 0; NOD2-RIPK2 inh: 36*; NOD2-RIPK2 conf: 51*; NOD2 BLA counter: 17*

How did COc1cccc(CN2CCNC(=O)C2CC(=O)NCCn2ccc3ccccc32)c1OC (stereo not given) do in these assays?
Beta2AR agonist: -4; TLR9-MyD88 inh: -3; NTR1 agonist: 2; TLR4 MyD88 comp: -9; A1 inh: 1; NOD2-RIPK2 inh: 1

Results for CC(C)(C)c1ccc(OCC(=O)N2CCN(C=O)CC2)cc1 ?
Beta2AR agonist: 3; TLR9-MyD88 inh: 5; NTR1 agonist: 0; TLR4 MyD88 comp: 2; A1 inh: 1; NOD2-RIPK2 inh: -13

What do the screens show for `COc1ccc(Nc2cc(C(=O)NCCCN3CCOCC3)c3ccccc3n2)cc1`?
Beta2AR agonist: 6; TLR9-MyD88 inh: 0; NTR1 agonist: -1; A1 inh: 0; NOD2-RIPK2 inh: -7

What do the screens show for `COc1ccc2c(c1OC)c(=O)n1c3ccc(OC(C)C(=O)NCCCN4CCOCC4)cc3c3ccnc2c31` (stereo not given)?
Beta2AR agonist: -1; TLR9-MyD88 inh: 2; NTR1 agonist: 0; A1 inh: 1; NOD2-RIPK2 inh: 21*; NOD2-RIPK2 conf: -26; NOD2 BLA counter: -3
